Data as given in PubChem BioAssay (NCI).
Values joined by “and” are separate entries in the source; they are usually repeats but may differ in a detail not shown here. Equal entries are not always repeated. This is part of a sample that, as a whole, favours compounds with a hit. Of some 83,000 tested, about 20% had one in any assay.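 Results are percent growth after 48 hours of single-concentration exposure. 100 means growth as in untreated cells, lower positive values show inhibition; negative values down to -100 show cell death.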 Active and inactive are the calls of the source. The calls were made as follows: active = growth percent below 10; inactive = the rest.

The compounds below were run on MDA-MB-468 breast (assay: NCI-60 one-dose screen, 48 h (100 = growth as untreated, 0 = no growth, -100 = all killed)). Conditions: 10 µM unless noted.
For `Cc1ccc(Cc2cnc(NC(=O)CN3C(=O)/C(=C\c4ccccc4)SC3=S)s2)cc1`, the growth was 105% (inactive). In the case of `O=C1NN(c2ccccc2)C(c2ccc(Cl)cc2)N2CCC[C@H]12` (stereo not given in full), the growth is reported as 98.7% (inactive). `CC1=CN2C(=NC3=C(CCCC/C3=C\c3ccccc3)C2c2ccccc2)S1` (stereo not given) was tested, and the growth was 116% (inactive). `CN1C(=O)N(C)C2C1NN=c1s/c(=C\c3ccccc3F)c(=O)n12` (stereo not given) was tested, and the growth was 11.6% (inactive). In the case of `O=C(Nc1ccccc1O)c1ccc(CNc2ccnc(C(F)(F)F)c2)cc1`, the growth is reported as 90.7% (inactive). With `Nc1c(C(=O)c2ccc(F)cc2)sc2nc3c(cc12)CCCC3` the growth was 59.9% (inactive). `CCCC[n+]1c(/C=C\c2c(OC)cc(OC)cc2OC)ccc2ccccc21` was tested, and the growth was -31% (active). For `O=C(NC(=O)c1ccc(F)c(Cl)c1)NC1CC1`, the growth was 103% (inactive) and 87.4% (inactive). `CC(C)(C)CC(C)(C)Cc1ccc(OCCOCC[N+](C)(C)Cc2ccccc2)cc1` was tested, and the growth was -35.3% (active). With `O=C(O)c1cccc2oc(-c3ccccc3O)nc12` the growth was 35.2% (inactive). In the case of `COc1ccc(-c2cc(-c3ccc(OC)cc3)nc(NCCCNc3ccnc4cc(Cl)ccc34)n2)cc1`, the growth is reported as 74.8% (inactive). With `NCCCc1nnc(CCC(=O)c2nc3ccccc3[nH]2)o1` the growth was 107% (inactive). For `Cc1sc2c(c1C)c(=O)nc1c(-c3nc4ccccc4s3)n[nH]n12`, the growth was 101% (inactive). `C[C@@H](C[C@H](CC1CC1)c1ccccc1)c1ccc2ccccc2c1` was tested, and the growth was 101% (inactive). `CCCCCN(CCCCC)CCC[C@@H](C)[C@H]1CC[C@H]2[C@@H]3[C@H](OCCCN)C[C@@H]4C[C@H](OCCCN)CC[C@]4(C)[C@H]3C[C@H](OCCCN)[C@]12C` was tested, and the growth was 71.1% (inactive). For `CC1=C(C/C=C(\C)CCC[C@H](C)CCC[C@H](C)CCCC(C)C)C(=O)c2ccccc2C1=O`, the growth was 116% (inactive). In the case of `COC(=O)[C@]12CC[C@@H](C)[C@H](C)[C@@H]1C1=CC[C@@H]3[C@@]4(C)C[C@@H](OC(C)=O)[C@H](O)[C@@](C)(COC(C)=O)[C@@H]4[C@H](O)C[C@@]3(C)[C@]1(C)CC2`, the growth is reported as -90.2% (active). For `Clc1ccc2nc(CI)c(CI)nc2c1`, the growth was 55.6% (inactive). `COc1ccc(/C=C2\N=C(c3cccnc3)N(c3ccccc3)NC2=O)cc1` was tested, and the growth was 94.1% (inactive). For `CC1(C)O[C@H]2OC3CCC(=O)CC3(O)[C@H]2O1` (stereo not given in full), the growth was 98.5% (inactive). `CC/C=C\C[C@H](O)C/C=C1/C(=O)C=C[C@@H]1C/C=C\CCCC(=O)N(C)C` was tested, and the growth was -67.8% (active). `O=C1/C(=C/c2ccc(O)cc2)Cc2ccc(Cl)cc21` was tested, and the growth was 65% (inactive). In the case of `Cn1ccc(Cc2cnc(N)s2)n1`, the growth is reported as 103% (inactive). For `Cc1ncc(C(=O)Nc2ccc(CN3CCN(C)CC3)c(C(F)(F)F)c2)cc1C#Cc1cnc(N)c2ccncc12`, the growth was -36.7% (active). With `CCOC(=O)Oc1c(OC)cc(C(=O)c2ccc(OC)c(OC(=O)CCl)c2OC)cc1OC` the growth was 0.206% (active). `Cc1cc2nc(C(Cl)Cl)nc(-c3ccco3)n2n1` was tested, and the growth was -34% (active). In the case of `Cc1cc(F)cc(NS(=O)(=O)c2ccc(-c3cnc(C4CC4)o3)cc2)c1`, the growth is reported as -1.16% (active). With `COc1ccc2sc3cccc(NCCN(C)C)c3c(=O)c2c1` the growth was 52.3% (inactive) and -82% (active). In the case of `COc1ccc(C2NC(=O)c3cc4c(cc3N2)OCO4)cc1` (stereo not given), the growth is reported as -1.6% (active). `Cc1nc(-c2cc3ccccc3oc2=O)ccc1C(=O)/C=C/c1ccc(N2CCOCC2)cc1` was tested, and the growth was 45.6% (inactive). In the case of `Clc1ccccc1[C@@H]1C[C@@H]2Cc3cc(Br)c4ccccc4c3N1O2`, the growth is reported as 4.19% (active). `O=C(Nc1ncc(Cc2cccc(C(F)(F)F)c2)s1)C1COc2ccccc2O1` (stereo not given) was tested, and the growth was 77.4% (inactive). For `C#CCOc1ccc(-c2csc(NC(=O)C=C)n2)cc1NS(=O)(=O)c1cccc2c(N(C)C)cccc12`, the growth was 11.3% (inactive). With `COc1cc2nc(-c3cccc4cccnc34)nc(NC3CCN(Cc4ccccc4)CC3)c2cc1OC` the growth was -78.5% (active). `CSc1nc(N)c(NS(=O)(=O)c2ccc(C(C)=O)cc2)c(=O)[nH]1` was tested, and the growth was 97% (inactive). With `COc1cccc(-c2nc3sccn3c2-c2cccc(S(C)(=O)=O)c2)c1` the growth was 89.1% (inactive). With `COc1ccc2c(c1)/C(=C1\S/C(=N/c3nnc(C)s3)NC1=O)C(=O)N2Cc1ccc(Cl)cc1` the growth was 50.9% (inactive). With `C[C@@H](CO)[C@@H]1CCC=C2CC[C@]3(C)[C@H](CC[C@@H]4[C@@]5(C)CCCNC(C)(C)[C@@H]5CC[C@]43C)[C@H]21` the growth was -15.2% (active). For `CCN(CC)CCN1CNC(=S)NC1`, the growth was 99.7% (inactive). `Nc1c(Cl)cc(/C=C2\C=Cc3ccccc32)cc1Cl` was tested, and the growth was 97.9% (inactive).
